# In the library only some 2.4% were active in any assay of this set; here they are far more common.
# D2 antag: antagonizes the human D2 dopamine receptor; P14416; HEK293 TREx D2 cells, calcium flux, dopamine EC80; inhibition, % at 10 µM; 340,000 tested, 2% active; AID 485344; in the data active = inhibition above about 30%; inactive = below that, where a call was filed; also: 0% is about no effect
# Target sequence (P14416 whole entry, looked up): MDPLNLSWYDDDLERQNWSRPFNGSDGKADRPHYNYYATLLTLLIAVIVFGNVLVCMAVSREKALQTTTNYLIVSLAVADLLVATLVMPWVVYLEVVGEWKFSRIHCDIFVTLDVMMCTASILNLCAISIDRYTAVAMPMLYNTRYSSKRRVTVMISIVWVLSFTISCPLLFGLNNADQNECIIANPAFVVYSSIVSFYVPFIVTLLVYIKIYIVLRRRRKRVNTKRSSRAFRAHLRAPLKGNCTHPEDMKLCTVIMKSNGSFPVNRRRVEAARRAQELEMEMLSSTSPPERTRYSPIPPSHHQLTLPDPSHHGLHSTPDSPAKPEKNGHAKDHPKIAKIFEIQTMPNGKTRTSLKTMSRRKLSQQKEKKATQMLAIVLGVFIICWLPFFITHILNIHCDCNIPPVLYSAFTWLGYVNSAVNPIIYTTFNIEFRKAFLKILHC
#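 Tetracycline-induced HEK293 T-REx cells expressing D2 force-coupled to calcium signalling were dye-loaded, exposed to compound for 180 s, then challenged with an EC80 of dopamine; calcium flux was followed kinetically for a further 180 s.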
# D2 PAM-1: positive allosteric modulators of human D2 dopamine receptor; P14416; DiscoveRx D2 beta-arrestin cells, luminescence, 90 min; 100% = 57 uM dopamine signal; potentiation, % (test concentration not listed); 360,000 tested, 0.23% active; AID 624464; in the data active = potentiation above about 50%
#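 PathHunter beta-arrestin assay in DiscoveRx D2 cells. Compounds were added with an EC20 of dopamine (50 nM final) for 90 min at 37 deg C. Luminescence was read 1 h after detection reagent, with 57 uM dopamine as the EC100 control.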
# D2 ag-1: activates the human D2 dopamine receptor; P14416; DiscoveRx PathHunter D2 beta-arrestin, luminescence, 90 min; 100% = 57 uM dopamine signal; activation, % (test concentration not listed); 360,000 tested, 0.084% active; in the data active = activation above about 40%
#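 Agonist mode: compounds alone added to overnight-plated D2 PathHunter cells for 90 min at 37 C, with 57 uM final dopamine (EC100) defining full response. Beta-arrestin recruitment detected by chemiluminescent reagent, read after 1 h at ambient temperature.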
# D2 ag-2: D2 dopamine receptor (human) agonism. P14416. HEK293 T-REx D2 cells, calcium flux agonist mode. activation, % at 2 µM. 340,000 tested, 0.53% active. AID 485358;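 active = activation over 3 SD above normal in the single-dose calcium agonist read, cut at about 30% in these data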; also: 0% is about no effect
#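 Calcium-flux readout, 1 cycle/sec over 180 s following compound pin transfer, in inducible HEK293 Trex D2 cells (force-coupled); dopamine controls included. Positive calcium responses during this window marked compounds as potential agonists.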
# D2 PAM-2: positively modulates the human D2 dopamine receptor allosterically. P14416. HEK293 T-REx D2, calcium flux, EC20 dopamine potentiation. potentiation, % at 10 µM. 340,000 tested, 0.34% active. AID 485347;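 active = potentiation over 3 SD above the plate norm, cut at about 30% in these data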; also: 0% is about no effect
#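 Potentiation of an EC20 dopamine calcium response measured kinetically over 180 s, after a preceding 180 s compound-only read flagging agonists. Cells: inducible Hek293 Trex D2 line, 4000/well, cultured overnight at 30 C before dye loading.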
# * marks the source's active call; other numbers are inactive results; · = no result shown.
SMILES,D2 antag,D2 PAM-1,D2 ag-1,D2 ag-2,D2 PAM-2
CC(Sc1nnc(-c2ccccc2F)n1C1CC1)C(=O)NC(N)=O (stereo unspecified),45*,-12,-3,0,-3
Cc1ccc2nc(N3C(=O)C(O)=C(C(=O)c4ccc(C)o4)C3c3ccco3)sc2c1 (stereo unspecified),31*,-4,7,0,17
COc1ccc(NS(=O)(=O)c2ccc(Oc3ncccn3)cc2)cc1,-3,0,1,1,46*
CC(C)=CCN1CCC(n2nccc2NC(=O)c2ccccc2Cl)CC1,16,-24,-7,0,-17
CC(=O)c1ccc(NC(=O)COc2ccccc2-c2nc(-c3ccc(C)cc3)no2)cc1,·,·,·,0,8
Brc1ccc(-c2cn3c(n2)SCC3)cc1,33*,-2,3,-1,19
Cc1ccc(C)c(NC(=O)CN2C(=O)CCc3cc(S(=O)(=O)N4CCCCC4)ccc32)c1,·,·,·,1,-2
Cc1coc2c1c(C)cc1oc(=O)c(CC(=O)NCC(=O)O)c(C)c12,8,-5,2,2,-11
CCOC(=O)c1cc(S(=O)(=O)N2CCN(Cc3ccccc3)CC2)cn1C,-12,0,-2,0,2
CCOc1ccc2oc(=O)cc(CN3CCN(c4cc(C)ccc4C)CC3)c2c1,·,·,·,0,·
CC1CCC(NC(=O)c2ccc(CS(=O)(=O)c3ccc(Cl)cc3)o2)CC1 (stereo unspecified),·,·,·,-1,-15
O=c1c(N2CCN(c3cccc(Cl)c3)CC2)csc2ccccc12,·,·,·,1,-24
CC[C@]12CCCN3CCc4c(n(c5ccccc45)[C@](O)(C(=O)OC)C1)[C@@H]32,-11,13,-4,1,14
O=C(NC1CC2CCC(C1)N2Cc1ccccc1)c1cccc(F)c1 (stereo unspecified),71*,-7,4,1,-25
O=C(C1CC1)N1CCc2cc(Br)cc(S(=O)(=O)NCCCN3CCCC3)c21,39*,-10,-2,0,-11
CCN(Cc1ccccc1)Cc1c(O)ccc2oc(C)c(C(=O)Nc3ccccc3C)c12,·,·,·,-1,5
Cc1ccc(NC(=O)CN2C(=O)c3ccccc3C2=O)nc1,-8,-6,-7,0,-6
COc1ccc(-n2nc(C(=O)Nc3ccc(C(C)=O)cc3)nc2-c2ccccc2)cc1,·,·,·,0,-3
COc1ccccc1CCNC(=O)C(=O)NCC1OCCCN1S(=O)(=O)c1cc(C)ccc1C (stereo unspecified),34*,-11,-2,-1,-1
CN1CCN(c2ccc(NS(=O)(=O)c3ccc(Cl)cc3)cn2)CC1,33*,-8,-2,-1,-5
CC(NC(=O)CSc1nnc(-c2cccc(S(=O)(=O)N3CCCCC3)c2)o1)C12CC3CC(CC(C3)C1)C2 (stereo unspecified),·,58*,1,·,12
C=CCSc1nc2sc(C)c(C)c2c(=O)n1CC=C,12,-23,-4,0,1
Cc1ccccc1NC(=O)CSc1nc2nccnc2c(=O)n1CCc1c[nH]c2ccccc12,·,·,·,1,-1
O=C(COC(=O)c1ccc(F)c(S(=O)(=O)N2CCOCC2)c1)c1ccc(Br)cc1,36*,21,3,2,38*
CCOc1ccc(NC(=O)CSc2nnc3scc(-c4ccccc4)n23)cc1,·,·,·,·,-2
SMILES,D2 antag,D2 PAM-1,D2 ag-1,D2 ag-2,D2 PAM-2
O=C(NCc1cccnc1)c1cn(-c2ccccc2)nc1-c1ccccc1,44*,-22,-5,-1,-26
CN(CCOc1ccccc1)CC(O)COc1ccccc1 (stereo unspecified),51*,-16,-4,2,-29
Cc1cccc(CNC(=O)c2ccc(NC(=O)N3CCSc4ccccc43)cc2)c1,·,·,·,0,16
COc1cc(/C=C2\SC(=Nc3ccc(O)cc3)NC2=O)cc(OC)c1O,9,8,0,47*,-11
Cc1nn(-c2ccccc2)c(Cl)c1C(=O)NCc1cccs1,44*,-3,-1,-1,-6
CC(C)c1ccc(-c2nnc3n(CCc4ccccc4)c(=O)c4ccccc4n23)cc1,·,·,·,1,7
Cc1cc(NC(=O)CSc2cn(CCNC(=O)c3ccccc3)c3ccccc23)no1,3,3,3,-1,6
CCn1cnc2sc(C(=O)N(Cc3ccc(N(C)C)cc3)Cc3ccco3)c(C)c2c1=O,32*,5,1,1,2
Clc1ccc(CN2C3=NCCCN3c3ccccc32)cc1Cl,76*,-10,1,1,3
COc1ccc(NC(=S)NCC(c2cccnc2)N2CCOCC2)cc1 (stereo unspecified),10,0,0,0,30*
CCOP(=O)(c1ccccc1)c1nc(-c2ccc(F)cc2)oc1N1CCCCC1 (stereo unspecified),32*,-14,-4,0,11
O=C(CN1C(=O)C2CCCCN2c2ccc(C(=O)N3CCCC3)cc21)NCc1cccc(Cl)c1 (stereo unspecified),·,·,·,1,2
Cn1c(=O)oc2cc(NC(=O)CCl)ccc21,32*,-1,2,0,-5
Cc1cccn2cc(-c3cccc(NC(=O)C(C)C)c3)nc12,·,·,·,0,7
COc1cccc(C(=O)c2ncc(C(F)(F)F)cc2Cl)c1,-6,-2,1,-1,36*
Cc1cccc(C)c1NC(=O)CN(C)S(=O)(=O)c1ccc2c(c1)n(C)c(=O)c(=O)n2C,·,·,·,-1,3
COc1cc([N+](=O)[O-])ccc1NC(=O)N1CCC2(CC1)Nc1ccccc1-n1cccc12,·,·,·,·,-8
CCOCCCN(Cc1ccco1)S(=O)(=O)c1cc2c(cc1Cl)NC(=O)CO2,·,·,·,1,10
COc1ccc(CCN(C)CCCC(C#N)(c2cc(OC)c(OC)c(OC)c2)C(C)C)cc1OC (stereo unspecified),45*,-25,-3,-2,-26
Cc1ccc(S(=O)(=O)N2CCOCC2)cc1C(=O)OC1CCOC1=O (stereo unspecified),41*,-25,-4,0,-10
C=CCn1c(Oc2cc(C)ccc2C)nc2c1c(=O)n(C)c(=O)n2C,30*,16,0,-1,15
c1ccc2c(CC3=NCCN3)cccc2c1,-5,-20,-4,14,22
CCOC(=O)CCNC(=O)Nc1ccc2nc(C)n(Cc3cccc(Cl)c3)c(=O)c2c1,-15,7,0,-2,35*
